The assay addresses Muscarinic acetylcholine receptor M2 (Homo sapiens) (UniProt P08172). In words: off-target M2 muscarinic calcium response – cell-based, CHO-K1 hM2/Gqi5, Fluo-4 calcium flux, ACh EC20, counter-screen for M5 NAM project (AID 743099). On the technique in general: A change in cytosolic calcium serves as a functional read-out for many receptors and channels.

Active and inactive are the calls of the source. How the calls were made is not given here.

Chain of Muscarinic acetylcholine receptor M2 (Homo sapiens) (P08172 whole entry, looked up): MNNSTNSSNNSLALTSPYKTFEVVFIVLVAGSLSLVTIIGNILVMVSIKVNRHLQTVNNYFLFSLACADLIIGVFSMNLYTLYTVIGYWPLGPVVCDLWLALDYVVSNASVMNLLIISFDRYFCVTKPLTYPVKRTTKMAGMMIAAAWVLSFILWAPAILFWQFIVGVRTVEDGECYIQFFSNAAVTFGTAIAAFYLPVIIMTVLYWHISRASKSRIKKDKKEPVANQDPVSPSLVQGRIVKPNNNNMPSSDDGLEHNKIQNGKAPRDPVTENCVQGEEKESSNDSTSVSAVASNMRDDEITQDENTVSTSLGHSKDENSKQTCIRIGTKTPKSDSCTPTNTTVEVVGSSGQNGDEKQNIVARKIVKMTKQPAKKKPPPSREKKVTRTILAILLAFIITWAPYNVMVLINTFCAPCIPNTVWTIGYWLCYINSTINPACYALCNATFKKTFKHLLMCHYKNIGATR

As for `O=C(c1cc(F)cc(F)c1)N1CCN2C(=O)c3ccccc3C12c1ccc(Cl)cc1` (stereo not given), the outcome was inactive. Turning to `O=C(c1ccc(F)c(F)c1)N1CCN2C(=O)c3ccccc3C12c1ccccc1` (stereo not given), the outcome was inactive. As to `O=C(c1ccc(F)cc1)N1CCN2C(=O)c3ccccc3C12c1ccccc1` (stereo not given), the outcome was inactive. As to `O=C(c1ccc(F)c(F)c1)N1CCN2C(=O)c3ccccc3[C@@]12c1ccc(Cl)cc1`, the outcome was inactive. For the compound `O=C(c1ccc(F)c(F)c1)N1CCN2C(=O)c3ccccc3C12c1ccc(Cl)cc1` (stereo not given), the outcome was inactive.

The values are drawn from PubChem BioAssay AID743099 (Vanderbilt Specialized Chemistry Center, 2013).
